Measured values: PubChem BioAssay (NCATS)
Results filed as inconclusive are left out. The source made the active and inactive calls. Unless noted, calls follow the shape of the dose curve; as a rule, active = well fitted curve in the direction sought with a large enough effect; inconclusive = small, poorly fitted or top-dose-only effect, or another doubt; inactive = no such curve, though single readings can be large; an effect the other way counts as inactive or inconclusive.

What was measured:
[1] = qHTS for Inhibitors of Plasmodium falciparum (DD2) proliferation (AID 504314);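 also: parasite DNA measured by SYBR Green fluorescence after red cell lysis; plate controls were DMSO vehicle for no effect and artemisinin wells for full effect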
Procedure, shortened: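 Quantitative HTS growth inhibition: SYBR Green I binding to parasite DNA after 72 h drug exposure of infected erythrocytes (0.3% parasitemia, 2.5% hematocrit). Signals normalized per plate to inhibitor and vehicle wells.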

[2] = qHTS for Inhibitors of Plasmodium falciparum (GB4) proliferation (AID 504315);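 also: 0% = DMSO vehicle and -100% = 0.29 µM artemisinin control; nearly all actives have a fitted effect of over 50% in size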
Procedure, shortened: (§1)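 Erythrocytes infected with P. falciparum line (0.3% parasitemia, 2.5% hematocrit final) incubated with compounds 72 h at 37 °C, 5% CO2; SYBR Green lysis buffer added, fluorescence read next day. Normalized to 0.29 uM artemisinin and DMSO.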

[3] = qHTS for Inhibitors of Plasmodium falciparum (7G8) proliferation (AID 504316);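 also: series mostly up to about 6.7 µM; 0% = DMSO vehicle and -100% = 0.29 µM artemisinin full kill; nearly all actives have a fitted effect of over 65% in size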
Procedure, shortened: as §1

[4] = qHTS for Inhibitors of Plasmodium falciparum (CP250) proliferation (AID 504320);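 also: plate controls were DMSO vehicle for no effect and 0.29 µM artemisinin control for full effect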
Procedure, shortened: as §1

[5] = molecular target: Atrial natriuretic peptide receptor 1 (Homo sapiens) (UniProt P16066); assay: Natriuretic polypeptide receptor (hNpr1) antagonism - Pilot CMLD screen (AID 1347052; calls by dose curve;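 also: HEK293 cells with hNpr1 stimulated by hNppA peptide at 0.1 nM; cGMP level read as GloSensor luciferase luminescence after agonist stimulation; series mostly up to about 9.2 µM; % is scaled to controls: 0 for no effect and ±100 for the full control effect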)
Chain of Atrial natriuretic peptide receptor 1 (Homo sapiens) (P16066 whole entry, looked up): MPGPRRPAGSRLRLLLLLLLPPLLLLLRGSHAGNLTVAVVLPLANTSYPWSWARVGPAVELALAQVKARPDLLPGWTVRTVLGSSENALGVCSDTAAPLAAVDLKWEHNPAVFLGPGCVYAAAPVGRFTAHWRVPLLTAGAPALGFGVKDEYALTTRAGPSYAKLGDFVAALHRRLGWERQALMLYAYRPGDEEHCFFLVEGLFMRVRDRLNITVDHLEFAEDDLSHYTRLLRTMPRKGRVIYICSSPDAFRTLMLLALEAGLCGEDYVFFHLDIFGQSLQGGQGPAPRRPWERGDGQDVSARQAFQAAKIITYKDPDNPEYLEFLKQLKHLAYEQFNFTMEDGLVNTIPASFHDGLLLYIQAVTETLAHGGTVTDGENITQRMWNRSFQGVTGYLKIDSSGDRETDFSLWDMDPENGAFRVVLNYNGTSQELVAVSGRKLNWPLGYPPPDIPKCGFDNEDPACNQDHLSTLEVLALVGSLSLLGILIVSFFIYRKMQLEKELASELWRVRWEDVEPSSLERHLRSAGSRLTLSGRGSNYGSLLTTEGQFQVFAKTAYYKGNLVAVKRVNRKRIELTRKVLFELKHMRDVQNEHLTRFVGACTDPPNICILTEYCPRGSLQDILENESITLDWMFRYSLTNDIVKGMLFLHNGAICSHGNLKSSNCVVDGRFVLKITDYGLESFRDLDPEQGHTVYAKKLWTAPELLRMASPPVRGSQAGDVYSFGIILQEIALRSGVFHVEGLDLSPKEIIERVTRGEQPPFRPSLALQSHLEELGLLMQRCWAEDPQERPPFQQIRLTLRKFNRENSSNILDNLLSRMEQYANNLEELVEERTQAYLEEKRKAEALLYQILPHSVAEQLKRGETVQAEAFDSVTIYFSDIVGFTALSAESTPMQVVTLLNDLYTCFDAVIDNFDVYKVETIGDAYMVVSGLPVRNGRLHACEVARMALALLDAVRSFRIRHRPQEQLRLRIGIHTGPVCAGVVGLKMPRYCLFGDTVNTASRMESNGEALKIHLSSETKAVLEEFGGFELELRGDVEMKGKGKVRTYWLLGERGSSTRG

CCOC(=O)CN1C(=O)N[C@@H](c2ccccc2)[C@H](C(C)=O)[C@H]1C
inactive: Potency [1] | Potency [2] | Potency [3] | Potency [4] | Potency [5]

CC=COC(=O)N[C@@H](c1cccc(C)c1)[C@]1(C(=O)OCC)CCCC1=O
inactive: Potency [1] | Potency [2] | Potency [3] | Potency [4] | Potency [5]

COCCN1C(=O)C2=C(C1=O)C1N(C)c3ccccc3[C@@]13C[C@@H](CO)N=C3N2 (stereo not given in full)
inactive: Potency [1] | Potency [2] | Potency [3] | Potency [4] | Potency [5]

CC(C)=CCCC(C)=CCON=C1C[C@@H](O)[C@@H](O)[C@@H]2[C@H]3C(=O)N(c4cccc(Oc5ccccc5)c4)C(=O)[C@@H]3CC[C@H]12
inactive: Potency [1] | Potency [2] | Potency [3] | Potency [4] | Potency [5]

O=C1[C@H]2[C@@H]3[C@@H](O)[C@H](O)CC(=NOCc4ccccc4)[C@H]3CC[C@H]2C(=O)N1Cc1ccc2c(c1)OCO2
inactive: Potency [1] | Potency [2] | Potency [3] | Potency [4] | Potency [5]

CC1(OC(=O)CCc2ccccc2)C(=O)C=C2C=C(c3ccc(C#N)cc3)N(C(CO)CO)C=C2C1=O (stereo not given)
inactive: activity, negative = inhibition [1] -1.45% [at 1.12 µM] | Potency [2] | Potency [3] | Potency [4] | Potency [5]

CC(CCN1CCCCc2nc(C)c(C)cc21)=NOC[C@@H](O)[C@H]1O[C@@H]2OC(C)(C)O[C@H]2[C@@H]1O
inactive: Potency [1] | Potency [2] | Potency [3] | Potency [4] | Potency [5]

CCCNC(=O)OC[C@H]1O[C@H](CCON=C2C[C@@H](O)[C@@H](O)[C@@H]3[C@H]4C(=O)N(CC)C(=O)[C@@H]4CC[C@H]23)C=C[C@H]1Oc1ccc(OC)cc1
inactive: Potency [1] | Potency [2] | Potency [3] | Potency [4] | Potency [5]

O=C1N[C@H](Cc2ccccc2)C(=O)N1Cc1cccc2ccccc12
inactive: Potency [1] | Potency [2] | Potency [3] | Potency [4] | Potency [5]

COC(=O)C1(C)C=C(Nc2ccc(OC)cc2)C(=O)N1c1ccc(OC)cc1 (stereo not given)
inactive: Potency [1] | Potency [2] | Potency [3] | Potency [4] | Potency [5]

Cc1ccc(S(=O)(=O)OCCc2ccccc2)cc1
inactive: Potency [1] | Potency [2] | Potency [3] | Potency [4] | Potency [5]

C#CCCOC(=O)N1C2=NC(C(=O)OC)=C(C(=O)OC)[C@@H]3N(C)c4ccccc4[C@]23C[C@H]1C(=O)OC
inactive: Potency [1] | Potency [2] | Potency [3] | Potency [4] | Potency [5]

CC(C)CON=C1C[C@@H](O)[C@@H](O)[C@@H]2[C@H]3C(=O)N([C@@H](C)c4ccccc4)C(=O)[C@@H]3CC[C@H]12
inactive: Potency [1] | Potency [2] | Potency [3] | Potency [4] | Potency [5]

CC1=CC[C@@H](C)O[C@@]2(C1)C(=O)Nc1ccccc12
inactive: Potency [1] | Potency [2] | Potency [3] | Potency [4] | Potency [5]

C[C@H]1Cc2c(COc3ccccc3)nc3c(c2CO1)CN(C(=O)C1CC1)CC3
inactive: Potency [1] | Potency [2] | Potency [3] | Potency [4] | Potency [5]

COC(=O)CCCC1=CC2=C(c3ccccc3)C(=O)C(C)(OC(=O)C3CCCC3)C(=O)C2=CN1Cc1ccc2c(c1)OCO2 (stereo not given)
inactive: activity, negative = inhibition [1] -1.06% [at 1.12 µM] | Potency [2] | Potency [3] | Potency [4] | Potency [5]

COc1ccc2c(c1)O[C@@H](c1ccc3c(c1)OCO3)[C@H](OC(=O)Nc1ccc(OC(F)F)cc1)C2=O
inactive: Potency [1] | Potency [2] | Potency [3] | Potency [4] | Potency [5]

CCN1C(=O)N[C@@H](CCc2ccccc2)[C@@H](C(=O)OC)[C@H]1C
inactive: activity, negative = inhibition [1] 2.52% [at 1.12 µM] | Potency [2] | Potency [3] | Potency [4] | Potency [5]

C[C@H]1[C@H](O)[C@@H](N=[N+]=[N-])CCO[C@H]1c1ccccc1
inactive: Potency [1] | Potency [2] | Potency [3] | Potency [4] | Potency [5]

CC1(C)O[C@H]2OC([C@H](O)CON3C(=O)c4ccccc4C3=O)[C@H](O)[C@@H]2O1 (stereo not given in full)
inactive: Potency [1] | Potency [2] | Potency [3] | Potency [4] | Potency [5]

CCOC(=O)NN=Cc1ccccc1-c1cc(OC)ccc1OC
inactive: Potency [1] | Potency [2] | Potency [3] | Potency [4] | Potency [5]

COC(=O)C1=C(C)N(Cc2ccco2)C(=O)NC1c1ccc(Br)cc1 (stereo not given)
inactive: Potency [1] | Potency [2] | Potency [3] | Potency [4] | Potency [5]

COC(=O)c1c(C(=O)OC)c2c3ccccc3cc(C3CC3)n2c1C(=O)OC
inactive: Potency [1] | Potency [2] | Potency [3] | Potency [4] | Potency [5]

CCCCC1=CC2=CC(=O)C(C)(OC(=O)c3cnc4ccccc4n3)C(=O)C2=CO1 (stereo not given)
inactive: Potency [1] | Potency [2] | Potency [3] | Potency [4] | Potency [5]

CCCCC1=CC2=CC(=O)C(C)(O)C(=O)C2=CO1 (stereo not given)
inactive: Potency [1] | Potency [2] | Potency [3] | Potency [4] | Potency [5]

OC[C@H]1O[C@H](C#Cc2ccccc2)C=C[C@@H]1O
inactive: Potency [1] | Potency [2] | Potency [3] | Potency [4] | Potency [5]

C=CC1=C2C=C(C3CC3)N(C3CCCCC3)C=C2C(=O)C(C)(OC(=O)c2ccco2)C1=O (stereo not given)
inactive: activity, negative = inhibition [1] 1.92% [at 1.12 µM] | Potency [2] | Potency [3] | Potency [4] | Potency [5]

CC1(OC(=O)C2CCCC2)C(=O)C=C2C=C(c3ccsc3)N(C3CC3)C=C2C1=O (stereo not given)
inactive: activity, negative = inhibition [1] -0.441% [at 1.12 µM] | Potency [2] | Potency [3] | Potency [4] | Potency [5]
